# Compound activity from PubChem.
# In the library only some 7.4% were active in any assay of this set; here they are far more common.
# Rab9 prom act – Rab9 promoter activation; Huh7 Rab9 promoter-luciferase reporter, luminescence, 24 h; Potency, µM (highest dose often 9.22 µM), inactives show top-dose activation, negative = inhibition, most hits filed as activators; 320,000 compounds, 2.8% hits; AID 485297; further: % of control where 0% means no effect; nearly all actives have a fitted effect of over 60% in size
#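 Cells were plated at 1500 per well in reduced-serum medium with 10% FBS and left 2 h. Compound in DMSO was then added for 24 h at 37 °C. Reporter signal was read by luminescence after 10 min with luciferase detection reagent.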
# FLuc counter – inhibits or activates purified firefly luciferase, miR-21 counter-screen; P08659; 360,000 compounds, 6.9% hits; purified FLuc, Km substrates, luminescence inhibition; Potency, µM (titrated, usually from 57.5 µM), for the others: at the highest dose activity change, negative = inhibition, most hits filed as inhibitors; AID 588342;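 further: plate controls were vehicle for no effect and reference inhibitor for full effect; nearly all actives have a fitted effect of over 55% in size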
# Target sequence (P08659 whole entry, looked up): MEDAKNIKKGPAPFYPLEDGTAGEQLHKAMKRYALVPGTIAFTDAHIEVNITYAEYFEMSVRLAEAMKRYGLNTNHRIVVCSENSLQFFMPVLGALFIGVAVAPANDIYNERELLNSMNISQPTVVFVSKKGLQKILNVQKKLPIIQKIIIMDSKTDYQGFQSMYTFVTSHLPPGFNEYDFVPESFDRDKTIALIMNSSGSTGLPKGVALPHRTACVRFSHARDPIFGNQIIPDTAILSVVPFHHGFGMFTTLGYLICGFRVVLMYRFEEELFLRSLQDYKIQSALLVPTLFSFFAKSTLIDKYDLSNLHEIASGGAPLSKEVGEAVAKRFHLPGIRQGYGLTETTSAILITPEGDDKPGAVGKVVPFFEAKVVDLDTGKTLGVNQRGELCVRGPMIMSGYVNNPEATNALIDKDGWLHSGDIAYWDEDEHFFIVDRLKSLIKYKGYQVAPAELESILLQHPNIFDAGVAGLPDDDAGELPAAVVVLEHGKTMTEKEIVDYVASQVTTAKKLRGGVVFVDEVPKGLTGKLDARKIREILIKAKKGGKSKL
#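 Purified P. pyralis luciferase, 10 nM final, with Km-level 10 uM D-luciferin and 10 uM ATP in 50 mM Tris acetate pH 7.5, 10 mM Mg acetate, 0.01% Tween-20, 0.05% BSA; 6-point qHTS titration about 60 µM downward; luminescence read.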
# ELG1 genotoxic – inducers of genotoxicity in HEK293T ELG1-luciferase cells; HEK293T ELG1-luciferase reporter, luminescence, 16 h; Potency, µM (titrated, usually from 46 µM), for inactives: at the highest dose activity change, positive = activation, most hits filed as activators; 330,000 compounds, 1.3% hits; AID 504466; further: % of control where 0% means no effect; nearly all actives have a fitted effect of over 60% in size
#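 Cells (2,000/well) expressing the ELG1-luciferase fusion are dosed by pin tool and kept 16 hr at 37 °C, 5% CO2. Signal comes from ONE-Glo luciferase reagent after 30 min at room temperature.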
# NPC1 promoter act – activators of NPC1 promoter. Huh7 NPC1 promoter luciferase reporter, 24 h. Potency, µM (titrated, usually from 9.22 µM), inactives show top-dose activation, actives largely listed as activators. 320,000 compounds, 2.4% hits; further: % of control where 0% means no effect; nearly all actives have a fitted effect of over 60% in size
#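 Cells: Huh7 expressing luciferase under the NPC1 promoter, 1500/well. Seeded 2 h, compound added, incubated 24 h at 37 °C. Luciferase reagent, 10 min ambient, then luminescence.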
# SMN2 splice up – SMN2 splice variant enhancement; 210,000 compounds, 2.8% hits; Potency, µM (top dose mostly 46.1 µM), inactives show at the highest dose activity change, positive = activation, hits mostly activators; HEK293 SMN2-luciferase splicing reporter, luminescence, 30-36 h; further: % of control where 0% means no effect; nearly all actives have a fitted effect of over 55% in size
#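 HEK293 cells carry an SMN2 minigene-luciferase reporter in which exon 7 inclusion puts luciferase in frame. Cells were seeded at 2000 cells/well, attached for 10-12 hours, then exposed to compounds for 30-36 hours at 37C before ONE-Glo luminescence.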
# Numbers without * were called inactive; ? = inconclusive; nt = no result shown; [ ] = another dose, or the depositor's remark. The call rests on the fitted dose curve; in most records, active means well fitted curve in the direction sought with a large enough effect; inconclusive means small, poorly fitted or top-dose-only effect, or another doubt; inactive means no such curve, though single readings can be large; an effect the other way counts as inactive or inconclusive. Potency means the concentration at half of the fitted maximal effect.
SMILES,Rab9 prom act,FLuc counter,ELG1 genotoxic,NPC1 promoter act,SMN2 splice up
COc1cc(C)cc2oc(=O)c(CC(=O)NCCc3ccc(Cl)cc3)c(C)c12,nt,5.6%,nt,nt,22.7%
CN(C)c1ccc(NC(=S)c2ccccn2)cc1,0.316µM*,0.0849µM*,?,?,0.501µM*
Fc1ccc(-c2csc(N3CCC(c4ccccc4)C3)n2)cc1 (stereo not drawn),3.55µM*,2.39µM*,17.3%,3.16µM*,?
COC(=O)c1ccc(C(/C=C/[C@@H](C)C(=O)NCCc2c[nH]c3ccccc23)NC(=O)OCc2ccccc2)cc1 (stereo partly drawn),nt,nt,nt,nt,0.5%
COC(=O)c1sccc1NC(=O)Nc1cccc(C)c1C,2.9%,-18.5%,2.2%,1.4%,nt
CC(=O)NC(=S)Nc1ccc(-c2nc3ccc(C)cc3s2)cc1,0.447µM*,2.13µM*,?,0.447µM*,12.6µM*
Cc1cc(C(=O)N/N=C/c2cccc([N+](=O)[O-])c2)c(C)n1-c1ccccc1,?,0.953µM*,?,?,10µM*
COc1ccc(CNC(=O)CN2C(=O)COc3ccc(S(=O)(=O)Nc4ccccc4)cc32)cc1,nt,-18.6%,nt,nt,nt
Cc1cc(N/N=C/c2ccc(F)cc2)nc(NCc2ccccc2)n1,0.9%,10.7µM*,1.3%,14.6%,nt
COc1ccccc1C(=O)Nc1cccc(OCc2cc(=O)n3ccccc3n2)c1,nt,7.57µM*,nt,nt,nt
COC(=O)CNC(=O)[C@@]1(C)C=C[C@@H](Cc2ccccc2)N1C(C)=O,nt,nt,nt,nt,14.1µM*
Cc1ccc(C(=O)Nc2ccccc2C(=O)O)cc1S(=O)(=O)N1CCCCCC1,nt,0.953µM*,nt,nt,?
CC1=CN2C(=N)/C(=C/c3ccco3)C(=O)N=C2S1,1.78µM*,1.51µM*,?,2.51µM*,3.55µM*
CCOC(=O)CNC(=O)CSc1ncnc2c1nnn2-c1ccc(F)cc1,-1.5%,?,6.7%,0.2%,-11.6%
CCN1CCN(C(c2ccccc2Cl)c2sc3nc(-c4ccco4)nn3c2O)CC1 (stereo not drawn),nt,-11.8%,nt,nt,nt
CCCOc1ccc(N/C=C/C(=O)c2ccc(OC)c(OC)c2)cc1,0.1%,?,1.3%,-4.7%,nt
COc1ccc2c(c1)C(=O)[C@H](OC(=O)NCCOc1ccccc1)[C@@H](c1ccc(OC)c(Br)c1)O2,nt,nt,nt,nt,10.0%
CC1Cc2ccccc2N1C(=O)/C=C/c1cccc(F)c1 (stereo not drawn),1.78µM*,6.01µM*,?,2.24µM*,11.2µM*
Cc1cc(NC(=O)c2ccccc2)no1,?,23.9µM*,?,?,nt
O=S(=O)(c1cccs1)N1CCN(Cc2nc3ccccc3s2)CC1,-2.4%,16.9µM*,27.8%,-1.7%,-37.8%
COc1ccc2c(c1)O[C@@H](c1cccc(C(F)(F)F)c1)[C@H](OC(=O)NCc1ccco1)C2=O,nt,nt,nt,nt,1.3%
c1ccc(Cn2c(SCc3nc4ccccc4s3)nnc2-c2ccco2)cc1,4.0%,-13.2%,-1.0%,11.4%,-2.9%
COc1cccc(NC(=O)c2nnn(CCc3ccccc3)c2N)c1,27.8%,15.1µM*,?,28.3%,?
Nc1ccc2oc(-c3cccc4ccccc34)nc2c1,8.2%,13.5µM*,7.5%,-2.2%,10.2%
COc1ccc(OCc2nnc(SCC(=O)Nc3ccc(C)cc3)o2)cc1,-8.3%,-1.0%,-1.7%,9.6%,nt
SMILES,Rab9 prom act,FLuc counter,ELG1 genotoxic,NPC1 promoter act,SMN2 splice up
O=S(=O)(c1ccccc1)c1nnn2c1nc(NCc1ccccc1)c1sccc12,nt,0.2%,nt,nt,nt
O=C(c1cccc(F)c1)N1CCC2(CC1)CN(c1ccccn1)C2,nt,nt,nt,nt,-37.6%
Cc1ccc(Cn2c(Sc3ncccn3)nc3c2c(=O)[nH]c(=O)n3C)cc1,-2.4%,3.9%,-9.7%,1.1%,5.2%
CC(C)(C)c1ccc(OCC(O)CSc2ncn[nH]2)cc1 (stereo not drawn),?,2.13µM*,?,?,?
COCCNC(=O)Cn1c(-c2cccs2)cc2cc(Cl)ccc21,nt,-4.8%,nt,nt,nt
COC(=O)C(C)N1C(=O)S/C(=C\c2cc(C)n(-c3ccccn3)c2C)C1=O (stereo not drawn),2µM*,2.69µM*,1.64µM*,2µM*,-58.7%
COc1cccc(CNC(=O)CN(c2ccc(C)cc2)S(=O)(=O)N(C)C)c1OC,nt,5.3%,nt,nt,-0.5%
Cc1cc(C(=O)COC(=O)[C@H](C)NC(=O)c2ccco2)c(C)n1Cc1ccco1,5.2%,7.57µM*,4.9%,-1.9%,4.0%
Oc1ccc(-c2csc(Nc3cccc4ccccc34)n2)cc1O,5.6%,?,3.6%,-7.5%,nt
CCCCN(CCCC)CCCNC(=O)c1cc(-c2ccc(Cl)s2)nc2ccccc12,nt,-6.5%,nt,nt,3.3%
COc1cccc(-n2c(SCC(=O)Nc3nnc(C)s3)nc3c([nH]c4ccccc43)c2=O)c1,nt,-1.9%,nt,nt,nt
COC(=O)c1ccc(N=NN2CCCCCC2)cc1,3.16µM*,6.75µM*,?,2.24µM*,12.6µM*
CC(=O)[C@H]1CC[C@@H]2[C@]1(C)CC=C1[C@@]23C=C[C@]2(C[C@H](O)CC[C@@]12C)[C@H](C(=O)O)[C@@H]3C(=O)O,nt,nt,nt,nt,-4.0%[9.22 µM]
CCc1nnc(NC(=O)c2cccc(OC)c2)s1,3.16µM*,8.49µM*,?,3.16µM*,15.8µM*
CN(CC(=O)O)Cc1nc2ccccc2[nH]1,-3.3%,21.3µM*,?,0.8%,0.7%
O=C(NCC1CCN(Cc2ccccc2Cl)CC1)c1cc2ccc3cccnc3c2[nH]1,nt,-14.0%,nt,nt,nt
COc1ccc(OC)c(/C=N/Nc2nncn2/N=C/c2cc(OC)ccc2OC)c1,-2.1%,15.1µM*,-1.9%,-8.8%,4.6%
CCCc1nn2c(=O)cc(COC(=O)c3cccs3)nc2s1,nt,26.9µM*,nt,nt,nt
COc1ccc(-c2cc(C(=O)Nc3ccc(C(N)=O)cc3)c3ccccc3n2)cc1OC,25.4%,3.38µM*,-1.0%,10.3%,?
COc1ccc(-n2cnnc2SCC(=O)c2cc(C)n(Cc3cccs3)c2C)cc1,-1.4%,?,-3.6%,0.7%,6.0%
Cc1nnc(SCc2ccc3c(c2)OCO3)s1,?,?,20.6µM*,20.5%,12.7%
O=C(NN=C1CCCC1)c1ccc(Cl)cc1,15.8%,-3.3%,-1.0%,14.5%,nt
Brc1cccc(OCCSc2ncccn2)c1,?,?,11.5%,0.2%,25.8%
O=C(COc1ccc(Br)cc1)NCc1cn2ccccc2n1,2.1%,-1.3%,-1.3%,-4.1%,nt
C/C(=N\OC(=O)c1cccc(Cl)c1)c1sc(C)nc1C,5.9%,6.75µM*,3.8%,-2.5%,nt
SMILES,Rab9 prom act,FLuc counter,ELG1 genotoxic,NPC1 promoter act,SMN2 splice up
CCCOc1ccc(N2C(=O)C/C(=C\c3ccccc3)C2=O)cc1,-1.5%,0.2%,-9.4%,-2.6%,nt
COc1ccc(CNC(=O)Cn2ncn3nc(-c4cccs4)cc3c2=O)cc1,nt,-0.1%,nt,nt,nt
Cc1nc(NC(=O)c2ccccc2)sc1-c1csc(Nc2cccc(F)c2)n1,8.7%,13.5µM*,-15.6%,-4.6%,-14.3%
O=C(NCCNC(=O)c1ccc(Br)o1)c1ccc(Br)o1,8.5%,3.3%,-1.2%,0.8%,nt
Nc1c(C(=O)N2CCCC2)sc2nc3c(cc12)CCCCCC3,3.98µM*,?,13.9%,3.16µM*,14.1µM*
COc1ccccc1/C=N/OCc1cc(C(C)=O)ccc1OC,-1.0%[1.84 µM],-7.4%,2.9%,-3.4%,nt
CCC(=O)N1CCc2cc(S(=O)(=O)CCC(=O)Nc3ccc(Cl)c(C(F)(F)F)c3)ccc21,nt,0.6%,nt,nt,15.0%
